The values that follow come from the OligoGym collection.
Further: reference of the scale not given here.

For one experiment, the target named is GRAMD1C. The experiment can be described thus: pooled miR-30 sensor sort-seq; sequence = guide strand. As to conditions: shRNA.
TTGCTATAGAAACATAGCCAGT showed a sensor-assay potency score (higher = more potent) of -1.61.

The sequence TTCATTTTTATTCAAGTCCAGT registered a sensor-assay potency score (higher = more potent) of -0.865.

For the sequence TAACTCTTGAAAAAATATCTGA, the sensor-assay potency score (higher = more potent) was -0.51.

Take TTATTTAGTAGATCAAACGTTT: the sensor-assay potency score (higher = more potent) is -0.243.

In turn, TACATCTTCCTGTAAGTCGGTG gave a sensor-assay potency score (higher = more potent) of -0.625.

As to TAGTCCTCCAAAGAACTCCAGG, the sensor-assay potency score (higher = more potent) is -0.901.

Consider TAACAAATCTGATTCAAGCTGT, for which the sensor-assay potency score (higher = more potent) is 0.354.

For the sequence TATAAAGCAACTTACTTCGATA, the sensor-assay potency score (higher = more potent) is -0.838.

TATTCTTCTGAATAGTTTCTGC had a sensor-assay potency score (higher = more potent) of -0.573.

TTTTGATGAATTTCCATCGAAT returned a sensor-assay potency score (higher = more potent) of -0.801.

For the sequence TTGATAGTCAGTACACTTGTAC, the sensor-assay potency score (higher = more potent) was determined as 0.115.

The sequence ATAATCATCATCAACATGCAGA yielded a sensor-assay potency score (higher = more potent) of 0.0723.

The next experiment deals with GRHL3. The description is as above. Conditions: shRNA.
Regarding TCACAGAAGATCTTGATCTGGC, the sensor-assay potency score (higher = more potent) came out at 0.419.

The sequence TTGACTAAGATTCCTCGCTTGC returned a sensor-assay potency score (higher = more potent) of -0.416.

As for TATTCTTCTTGAGCAAATCTGG, the sensor-assay potency score (higher = more potent) was -0.748.

On to TTTTGTGAGGAAAAGTCTGTGC, for which the sensor-assay potency score (higher = more potent) was -0.211.

With TTGATCTGGCAGACAGCACGGT, the sensor-assay potency score (higher = more potent) is -0.0201.

On to TTTTCTAGGTACGTCTTCCAGG, for which the sensor-assay potency score (higher = more potent) was -0.466.

In turn, TTGCATTTCTTGTAGACTTTGT gave a sensor-assay potency score (higher = more potent) of -0.218.

TAGGTCGTCTCATTGCCCCTGA came in with a sensor-assay potency score (higher = more potent) of 0.415.

Sequence TTCTTCTTGAGCAAATCTGGGT registered a sensor-assay potency score (higher = more potent) of -0.605.

On to TAGTGTAAGAGAATTTCTGCAA, for which the sensor-assay potency score (higher = more potent) stood at 0.49.

In the case of TTTGTGGCAGCTGTCAACGGGT, the sensor-assay potency score (higher = more potent) was -0.745.
